Here are results for 36 compounds from PubChem BioAssay.

The subject of this experiment is Noggin (protein binding on small-molecule microarray). As to the kind of experiment: small molecules binding Noggin protein – biochemical, 635/667 nm fluorescence, primary screen (AID 1095).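 Also: score merges 667 nm feature fluorescence with signal to noise over triplicate slides.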 To be noted: 635 nm fluorescence, higher = more signal.
`COC(=O)[C@@]1(Cc2ccc(F)cc2)[C@H]2c3cc(C(=O)N4CCCC4)n(CCc4c[nH]c5ccc(OC)cc45)c3C[C@H]2CN1C(=O)c1ccccc1`: the composite z-score was found to be 1.26.
As for `COCCOC(=O)N1C(=O)[C@@]2(c3cc(C#CC4(O)CCCCCC4)ccc31)[C@H](C(=O)N1CCCCCCC1)[C@H]1C(=O)O[C@H](c3ccccc3)[C@H](c3ccccc3)N1[C@@H]2c1ccc(OCCO)cc1`, the figure is 1.89.
As for `COC(=O)Cn1c(C(=O)N2CCCC2)cc2c1C[C@H]1CN(C(=O)c3ccccc3)[C@@](Cc3ccc(F)cc3)(C(=O)OC)[C@@H]21`, the figure is -0.405.
As for `NC(=O)N1C(=O)C2C(C1=O)C1C=C(c3ccc(CO)cc3)C2C(C2CC2)N1Cc1sc2ccccc2c1Cl` (stereo unspecified), the figure is 0.695; as for `CC=CC(O)C1C=CC2C(=O)N(C)C(=O)C2N1Nc1ccc([N+](=O)[O-])cc1[N+](=O)[O-]` (stereo unspecified), -0.448.
In turn, `CN(C)CCCNC(=O)[C@@]1(c2ccc([N+](=O)[O-])cc2)CC(=O)N(CC23CC4CC(CC(C4)C2)C3)[C@@H]1c1ccc(CO)cc1` yielded a composite z-score of 1.32.
As for `C=CC1c2cc(O)c(OC)cc2CCN1Cc1sc2ccccc2c1Cl` (stereo unspecified), the figure is 0.123; as for `CC(C)C(=C=CC[C@@H](O)c1ccccc1OCCO)C[C@@H](O)COCc1ccccc1`, 1.24.
Consider `C=CCN1C(=O)[C@]2(CC=C)N=C(c3ccc(OCCCO)cc3)O[C@@H]2c2ccccc21`, for which the composite z-score turned out to be 1.33.
As for `Cc1ccc(S[C@]2(C(=O)NCc3ccccc3)CC(=O)N(C(C)C)[C@@H]2c2ccc(CO)cc2I)cc1`, the figure is -0.466.
To `CO[C@H]1O[C@H](CO)[C@@H](OC(=O)Nc2ccc(C(F)(F)F)cc2)[C@H](OC(=O)Nc2ccc3c(c2)OCO3)[C@H]1OC(=O)Nc1ccc2c(c1)OCO2` belongs 0.293; to `CN1C2C=C(CCCO)C(C3C(=O)N(C(N)=O)C(=O)C32)C1c1cccs1` (stereo unspecified), -0.23.
To `COC(=O)C(CC#Cc1ccc2c(c1)[C@]1(C(=O)N2)[C@H](C(=O)O)[C@H]2C(=O)O[C@H](c3ccccc3)[C@H](c3ccccc3)N2[C@@H]1c1ccccc1OCCO)C(=O)OC` belongs 1.27; to `CC(C)CCC[C@@H](C)[C@H]1CC[C@@]2(C)C3=C(CC[C@]12C)[C@@]1(C)CC[C@H](OC(=O)c2ccc(Br)cc2)C(C)(C)C1CC3` (stereo partly specified), 0.326; to `Cc1ccc(S[C@]2(C(=O)NCCN3CCOCC3)CC(=O)N(Cc3ccccc3C(F)(F)F)[C@@H]2c2ccc(CO)cc2I)cc1`, -0.586.
As for `CCCCN1CC=CC23O[C@@H]4C=CCOC(=O)[C@@H]4[C@H]2C(=O)N(CCCO)[C@@H]3C1=O` (stereo partly specified), the composite z-score was -0.957.
With `C=C[C@@H](C)[C@H](OC(=O)Nc1ccc(SC)cc1)c1ccc(OCCO)cc1`, the composite z-score amounted to 0.362.
To `O=c1cccc(-c2cccc(Cl)c2)o1` belongs -0.162; to `Cc1ccc(S[C@]2(C(=O)NCC(F)(F)F)CC(=O)N(Cc3ccccc3)[C@@H]2c2ccc(CO)cc2)cc1`, -0.92; to `COc1ccc([Si](C)(C)[C@H]2[C@H](CC(=O)N3Cc4ccccc4C[C@H]3CO)O[C@@]3(C(=O)N(Cc4cccc(N5CCCCC5=O)c4)c4ccccc43)[C@@H]2C)cc1`, 1.02.
`O=C1OCC=C[C@H]2OC34C=CCN(Cn5nnc6ccccc65)C(=O)[C@H]3N(CCCCCCO)C(=O)[C@@H]4[C@@H]12` (stereo partly specified) had a composite z-score of -1.04.
`COCCOC(=O)N1C(=O)[C@@]2(c3cc(C#Cc4ccc(OC)cc4)ccc31)[C@H](C(=O)N1CCN(c3ncccn3)CC1)[C@H]1C(=O)O[C@H](c3ccccc3)[C@H](c3ccccc3)N1[C@@H]2c1ccccc1OCCO` registered a composite z-score of 0.735.
As for `O=C1C2C=CC(C(O)c3cc(C(F)(F)F)cc(C(F)(F)F)c3)N(Nc3ccc([N+](=O)[O-])cc3)C2C(=O)N1c1ccccc1` (stereo unspecified), the figure is 0.411.
To `CCOC(=O)C[C@H]1[C@H](OC(=O)Cc2ccc3c(c2)OCO3)[C@@H](NC(=O)Cc2ccc(OC)cc2)c2cc(OCCCO)ccc2N1C(=O)c1ccccc1` belongs 0.0653; to `O=C1NCC(=O)N2[C@@H]1C[C@@H](C(=O)O)[C@H]2c1ccc(O)cc1`, 1.44; to `C=C(COC)/C(=C/C[C@@H](OC(=O)c1ccncc1)c1cccc(OCCO)c1)c1cnc2ccccc2c1`, 1.61.
For `CCOC(=O)C[C@H]1[C@H](OC(=O)c2ccccc2-c2ccccc2)[C@@H](NC(=O)c2ccc3ccccc3n2)c2cc(OCCCO)ccc2N1C(=O)c1ccc2ccccc2n1`, the composite z-score amounted to 0.283.
As for `[N-]=[N+]=NCc1ccccc1C[C@]1(C(=O)NCC(O)CO)N=C(c2ccc(OCCCO)cc2)O[C@H]1c1ccccc1CN=[N+]=[N-]` (stereo partly specified), the figure is -0.0965; as for `C[n+]1ccc(CCCO)cc1`, 0.436; as for `CCCC[C@@H]1C[C@H]1[C@@H](NC(=O)c1ccccc1)c1ccc(Cl)cc1`, -2.06.
As for `C=C(CCCC)/C(=C/C[C@@H](OC(C)=O)c1ccc(CO)o1)c1cc(C(=O)OC)ccc1OC`, the composite z-score was determined as 1.44.
`CC(C)OC(=O)CC(=O)CC(O)c1cccc(C#N)c1` (stereo unspecified) registered a composite z-score of -0.412.
To `COC(=O)[C@@]1(Cc2ccccc2)[C@H]2c3cc(C(=O)N4CCCC4)[nH]c3C[C@H]2CN1C(=O)c1ccccc1` belongs -0.463.
For the compound `COc1c(C)cc(-c2cc3c(c(-c4ccccc4)n2)[Si](C(C)C)(C(C)C)OC3)cc1C`, the composite z-score was -0.24.
As for `C=CC[C@@]1(C(=O)N2CCCCC2)N=C(c2ccc(OCCCO)cc2)O[C@@H]1c1ccccc1`, the figure is 1.14; as for `CN(C)CCCNC(=O)[C@@H]1c2ccccc2C(=O)N(Cc2ccc(OC(F)(F)F)cc2)[C@H]1c1ccc(CO)cc1`, 0.912.
